Hits are enriched below; roughly 2.5% of the tested compounds scored in any of these assays.
Pol eta inh-1: qHTS for Inhibitors of Polymerase Eta | recombinant Pol eta, fluorescent DNA replication assay | Potency, µM (series often up to 114 µM), without a hit: at the highest dose activity change, negative = inhibition, most hits filed as inhibitors | 390,000 compounds, 1.2% hits | AID 588591, 2011; further: potency means the concentration at half of the fitted maximal effect; on the % scale 0 is the no-effect control and ±100 the full control effect
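Pol eta (10 nM) was preincubated with compounds for 15 min at room temperature, after which fluorescent replication substrate (50 nM final) was added to start the reaction. Fluorescence was read kinetically at 0 and 10 min.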
Pol iota inh: qHTS for Inhibitors of Polymerase Iota | DNA polymerase iota (Homo sapiens), Q9UNA4 | Pol iota fluorescent replication assay, 10 min | Potency, µM (highest dose often 115 µM), for the others: at the highest dose activity, negative = inhibition, actives largely listed as inhibitors | 390,000 compounds, 1% hits | AID 588590, 2011; further: potency means the concentration at half of the fitted maximal effect
Target sequence (Q9UNA4 whole entry, looked up): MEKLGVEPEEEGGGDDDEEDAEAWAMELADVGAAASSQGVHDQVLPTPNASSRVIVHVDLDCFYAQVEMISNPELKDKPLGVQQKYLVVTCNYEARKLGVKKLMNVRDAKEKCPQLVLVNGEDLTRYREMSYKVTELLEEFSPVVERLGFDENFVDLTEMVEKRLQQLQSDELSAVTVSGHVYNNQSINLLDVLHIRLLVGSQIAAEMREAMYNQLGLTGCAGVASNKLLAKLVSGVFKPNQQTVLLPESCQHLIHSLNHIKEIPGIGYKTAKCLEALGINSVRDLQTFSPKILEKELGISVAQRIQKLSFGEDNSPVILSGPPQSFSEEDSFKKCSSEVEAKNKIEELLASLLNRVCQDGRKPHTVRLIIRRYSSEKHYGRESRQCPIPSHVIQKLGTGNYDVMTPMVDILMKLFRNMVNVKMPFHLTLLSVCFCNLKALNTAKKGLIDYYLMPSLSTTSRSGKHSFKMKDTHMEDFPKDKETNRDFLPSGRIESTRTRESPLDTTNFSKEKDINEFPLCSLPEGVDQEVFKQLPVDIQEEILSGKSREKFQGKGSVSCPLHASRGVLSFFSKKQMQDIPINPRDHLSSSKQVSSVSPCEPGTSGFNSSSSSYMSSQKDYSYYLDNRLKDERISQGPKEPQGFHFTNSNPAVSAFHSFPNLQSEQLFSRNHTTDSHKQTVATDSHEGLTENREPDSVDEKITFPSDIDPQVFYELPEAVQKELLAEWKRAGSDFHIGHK
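Pol iota at 10 nM preincubated 15 min with compounds at room temperature; reaction started with fluorescent substrate, 50 nM final. Fluorescence read kinetically at 0 and 10 min; buffer-only wells as negative control.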
APEX1 inh: qHTS Assay for Inhibitors of the Human Apurinic/apyrimidinic Endonuclease 1 (APE1) | recombinant APE1, TAMRA/BHQ-2 abasic DNA cleavage fluorescence | DNA repair nuclease/redox regulator APEX1 (Homo sapiens), P27695 | Potency, µM (titrated, usually from 65.8 µM), inactives show top-dose activity change, negative = inhibition, hits mostly inhibitors | 350,000 compounds, 0.35% hits;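 further: potency means the concentration at half of the fitted maximal effect; plate controls were vehicle for no effect and reference inhibitor for full effect; nearly all actives have a fitted effect of over 55% in size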
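Readout is kinetic fluorescence (ex 525, em 598 nm) from cleavage of 50 nM TAMRA/BHQ-2 THF abasic duplex by 0.75 nM APE1, compound added 15 min beforehand at RT.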
L3MBTL1 inh: qHTS Assay for the Inhibitors of L3MBTL1. Potency, µM (doses to about 57.1 µM), inactives show at the top dose activity, negative = inhibition, actives largely listed as inhibitors. AID 485360, 2010. 230,000 compounds, 0.66% hits. AlphaScreen L3MBTL1–H3K9me1 peptide binding; further: potency means the concentration at half of the fitted maximal effect; on the % scale 0 is the no-effect control and ±100 the full control effect; nearly all actives have a fitted effect of over 60% in size
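AlphaScreen assay: L3MBTL1 (50 nM final) was preincubated 30 min at room temperature with biotinylated H3(1-15)K9me1 peptide (75 nM final), then 30 min with library compounds; streptavidin donor and nickel chelate acceptor beads (10 ug/mL final) added, 30 min dark.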
POLB inh: qHTS Assay for Inhibitors of DNA Polymerase Beta | Pol beta primer extension/strand displacement, fluorescence kinetic | Potency, µM (doses to about 114 µM), inactives show at the top dose activity change, negative = inhibition, most hits filed as inhibitors | 340,000 compounds, 1.3% hits; further: potency means the concentration at half of the fitted maximal effect; on the % scale 0 is the no-effect control and ±100 the full control effect
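Reaction started by 50 nM substrate onto compound-treated Pol beta (10 nM, 15 min preincubation, room temperature); plates read at 0 min and 10 min. Normalized concentration-effect data fitted by four-parameter Hill equation.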
Pol kappa inh: qHTS for Inhibitors of Polymerase Kappa; DNA polymerase kappa (Homo sapiens), Q9UBT6; purified Pol kappa, fluorescent DNA synthesis assay, 10 min; Potency, µM (titrated, usually from 107 µM), for the others: at the highest dose activity, negative = inhibition, actives largely listed as inhibitors; 400,000 compounds, 0.53% hits; AID 588579, 2011; further: potency means the concentration at half of the fitted maximal effect; on the % scale 0 is the no-effect control and ±100 the full control effect
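Kinetic fluorescence screen: compound preincubated 15 min RT with 10 nM enzyme; 50 nM substrate (final) initiates; reads at 0/10 min.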
GALK inh confirm: Confirmation Assay for Inhibitors of Human Galactokinase (GALK) | shares compounds with Pol eta inh-1 | purified GALK, Kinase-Glo ATP depletion luminescence | Potency, µM (titrated, usually from 115 µM), inactives show at the highest dose activity, negative = inhibition, most hits filed as inhibitors | 150 compounds, 70% hits | AID 2015, 2009
Redox cycling: Confirmatory Assay for Inhibitors of Human Galactokinase (GALK): Phenol-HRP redox assay counterscreen | shares compounds with Pol eta inh-1 | Phenol red-HRP H2O2 redox cycling, absorbance 600 nm | Potency, µM (doses to about 115 µM), without a hit: top-dose activity change, negative = H2O2 signal, usual class: inhibitors | 150 compounds, 40% hits | AID 2035, 2009
HEK293 tox: Secondary Assay for Inhibitors of Human Galactokinase (GALK): HEK-293 Cell Viability Assay; shares compounds with Pol eta inh-1; HEK-293 viability, ATP luminescence (CellTiter-Glo), 24/48 h; Potency, µM (highest dose often 46.1 µM), without a hit: top-dose activity change, negative = cytotoxicity, usual class: inhibitors; 170 compounds, 10% hits; AID 2547, 2010; further: potency means the concentration at half of the fitted maximal effect; on the % scale 0 is the no-effect control and ±100 the full control effect
Pol eta inh-2: qHTS for Inhibitors of Polymerase Eta: Confirmatory Assay for Cherry-picked Compounds | shares compounds with Pol eta inh-1 | Pol eta primer extension, TAMRA/BHQ fluorescence, 10 min | Potency, µM, hits mostly inhibitors | 2,600 compounds, 64% hits | AID 720502, 2013; further: potency means the concentration at half of the fitted maximal effect
Numbers without * were called inactive; ? = inconclusive; / = no result shown; [ ] = another dose, or the depositor's remark. The call rests on the fitted dose curve; in most records, active means well fitted curve in the direction sought with a large enough effect; inconclusive means small, poorly fitted or top-dose-only effect, or another doubt; inactive means no such curve, though single readings can be large; an effect the other way counts as inactive or inconclusive.

SMILES	Pol eta inh-1	Pol iota inh	APEX1 inh	L3MBTL1 inh	POLB inh	Pol kappa inh	Pol eta inh-2	others
O=C(N/N=C/c1cc([N+](=O)[O-])ccc1O)c1cc(-c2ccccc2)nc2ccccc12	-22%	1%	22%	?	-1%	-8%	/
Cc1ccccc1NC1=C/C(=N\S(=O)(=O)c2ccc(C(=O)O)cc2)c2ccccc2C1=O	5µM*	0.89µM*	-8%	/	35µM*	-11%	/	GALK inh confirm=8.4µM*;Redox cycling=5.3µM*;HEK293 tox=25µM*
O=C(/C=C/c1ccco1)c1ccc(NC(=O)C23CC4CC(CC(C4)C2)C3)cc1	10µM*	?	0%	22µM*	7.1µM*	?	?
Nc1nnc(CC(=O)N/N=C/c2ccc(-c3ccc(F)cc3)o2)s1	-10%	?	-5%	/	-15%	-9%	/
O=C(O)c1cn[nH]c1-c1cccc([N+](=O)[O-])c1	20µM*	25µM*	?	/	-15%	?	67*
CCOC(=O)C1CCN(c2c(NCCCN(CC)c3ccccc3)c(=O)c2=O)CC1	2%	-18%	13%	-4%	0%	-24%	/
CC1=NN(c2ccccc2)C(=O)/C1=C/c1ccc(-c2ccc(C)c(C(=O)O)c2)o1	25µM*	?	/	/	/	-15%	?
O=C(Nc1ccc(Br)cc1)c1cnn2c1NC(=C1CC1)C=C2C(F)F	/	/	16%	/	/	/	/
CC(C)c1ccc(CCNC(=O)c2cccc(S(=O)(=O)N3CCN(C)CC3)c2)cc1	-21%	16%	-6%	/	-10%	-6%	/
O=C(OCc1cc(=O)n2ccsc2n1)c1ccccc1NCCO	22µM*	20µM*	-13%	?	/	?	?
COc1ccc(-c2nn[nH]n2)cc1OC	-6%	8%	-2%	/	0%	-5%	/
Cc1ccc(C)c(S(=O)(=O)/N=C2\C=C(NS(=O)(=O)c3ccccc3)C(=O)c3ccccc32)c1	?	?	-16%	/	-7%	-3%	?
CC(=O)c1cccn1S(=O)(=O)c1ccccc1	-18%	28%	41%	/	-20%	-16%	/
S=c1[nH]nc(-c2cc(-c3ccco3)[nH]n2)n1-c1ccccc1Cl	32µM*	?	14µM*	?	?	?	?
NC(=O)N/N=C/c1coc2ccc3ccccc3c2c1=O	-2%	-1%	-2%	1%	3%	-4%	/
O=C(NCc1ccco1)c1nc2nc(-c3cccs3)cc(C(F)(F)F)n2n1	18µM*	?	-10%	?	?	?	76*
CC(/C=C/c1ccco1)=N\NC(=O)c1cc(Cl)ccc1O	22µM*	40µM*	-11%	/	?	79µM*	?
O=C(Nc1ccccc1)N1CCCC2(CCN(C(=O)c3cc(C(F)(F)F)cc(C(F)(F)F)c3)CC2)C1	/	/	-6%	/	/	-2%[60.1 µM]	/
CCOC(=O)c1c(/C=N/Nc2ccccc2)c2sc(C)cc2n1C	/	/	-9%	-9%	/	/	/
O=C(Nc1ccc2nsnc2c1)C1CC1	0%	22%	15%	?	-2%	-11%	/
C[C@H](NC(=O)C1CCC(CNC(=O)[C@@H]2CCCN2C(=O)OC(C)(C)C)CC1)C(=O)O (stereo partly drawn)	-13%	22%	9%	/	-28%	2%	/	GALK inh confirm=-2%;Redox cycling=2%;HEK293 tox=2%
CCCN1C(=O)C(NC(C)=O)c2ccccc21 (stereo not drawn)	-6%	14%	0%	/	-25%	-17%	/
C(=C\c1ccnc2ccccc12)/c1ccnc2ccccc12	/	2%	/	/	/	5%	/
O=C1C(C2=C(O)c3ccccc3C2=O)=Nc2ccccc21	32µM*	27%	?	?	9%	-22%	/	GALK inh confirm=24µM*;Redox cycling=15µM*;HEK293 tox=9%
O=C(Nc1ccc2nc3n(c(=O)c2c1)CCCCC3)c1c(F)ccc([N+](=O)[O-])c1F	16µM*	?	-5%	/	15%	8%	48*
SMILES	Pol eta inh-1	Pol iota inh	APEX1 inh	L3MBTL1 inh	POLB inh	Pol kappa inh	Pol eta inh-2	others
Cc1ccc(S(=O)(=O)N(C)CCN(C)c2nc(-c3cccs3)nc3ccccc23)cc1	/	-13%	/	/	/	-9%	/
CCOc1cc(/C=C2/C(=N)N3C(=NC2=O)SN=C3S(C)(=O)=O)ccc1OS(=O)(=O)c1ccccc1	79µM*	?	-7%	/	?	-9%	/	GALK inh confirm=33µM*;Redox cycling=-5%;HEK293 tox=9%
C[C@H](CO)N1C[C@H](C)[C@@H](CN(C)C(=O)C2CCOCC2)Oc2ncc(Br)cc2C1=O	-24%	/	/	/	/	/	/
Cc1ccc(F)c(NC(=O)/C(C#N)=C(\O)c2ccc(C(C)(C)C)cc2)c1	79µM*	?	-1%	4%	89µM*	-7%	/	GALK inh confirm=33µM*;Redox cycling=-20%;HEK293 tox=4%
C[C@]12O[C@H]1[C@@H](O)C(Br)=C(CO)[C@H]2O	/	/	17%	/	/	/	/
CC1=NN(c2ccc(C(=O)O)cc2)C(=O)/C1=C\c1ccc(OC(=O)c2cccs2)cc1	22µM*	?	?	?	?	-18%	?
